Laboratory results published in PubChem BioAssay (NCATS).
“And” between values parts separate entries of the source, which are not always exact repeats. Equal values may be shown once. Inconclusive results are not listed. The source made the active and inactive calls. Calls come from the whole dose curve.

assay: Primary qHTS to identify inhibitors of SARS-CoV-2 cell entry (AID 1645846); settings: SARS-CoV-2 pseudovirus cell entry assay, luminescence; activity change, negative = inhibition: at 57.1 µM (top of the series) unless noted; series mostly up to 57.1 µM; note: nearly all actives have a fitted effect of over 45% in size
Text: Assay Provider: Wei Zheng, Ph.D.
National Center for Advancing Translational Sciences, National Institute of Health, Rockville, MD.
SARS-CoV-2 spike protein, within the viral envelope, mediates viral attachment and infection of host cells. The SARS-CoV-2 spike protein specifically binds to the host receptor ACE2 (Angiotensin-converting enzyme 2). This interaction promotes endocytosis of the viral particle, additional events lead to viral-host cell membrane fusion and release of the viral contents, allowing viral replication.
While SARS-CoV-2 requires BSL-3 facilities for live virus work, pseudotyped partices (PP) that incorporate SARS-CoV-2 spike proteins without replication elements could facilitate studies on viral entry mechanisms in a BSL-2 setting. This PP cell entry assay could also enable screening of small molecule compound libraries in BSL-2 setting to identify inhibitors of SARS-CoV-2 cell entry.
PROTOCOL TABLE (format as described by Inglese J, Shamu CE and Guy RK. 2007)
SEQUENCE No. (e.g., 1, 2, 3, etc.); […] (e.g., Cells, Incubation, Reagent, etc.); VALUE and DESCRIPTION.
1. Cells. Seed 1500 HEK293-ACE2 cells (Expi293F with stable expression of human ACE2) in 2 uL/well media (DMEM, 10% FBS, 1x L-glutamine, 1x Pen/Strep, 1 ug/ml puromycin) in white 1536-well assay plates (Greiner #782073).
2. Incubation. Incubate at 37C with 5% CO2 overnight (~16 h).
3. Compounds. Dispense 23 nL/well compounds in DMSO via pin transfer.
4. Incubation. Incubate for 1 hr at 37C 5% CO2.
5. Reagent. Dispense 2 uL/well of SARS-CoV-2-S pseudotyped particles. [a] PPs are produced with murine leukemia virus pseudotyping. [b] SARS-CoV-2-S is Wuhan-Hu-1 sequence (BEI #NR-52420) with C-terminal 19 amino acid truncation.
6. Centrifuge. […]
7. Incubation. Incubate at for 48 hr at 37C 5% CO2
8. Centrifuge. Remove supernatant with gentle centrifugation using a Blue Washer (BlueCat Bio).
9. Reagent. Dispense 4 uL/well of Bright-Glo Luciferase detection reagent (Promega #E2620).
10. Incubation. Incubate for 5 min at room temperature.
11. Detection. Read luminescence signal (Viewlux plate reader, PerkinElmer). Data was normalized with wells containing SARS-CoV-2-S PP as 100%, and wells containing bald PP (no fusion protein) as 0%.
Potency is the fitted concentration of half-maximal effect.

**Q.** Which activity change, negative = inhibition does the source give for `CCCCN1C[C@H](O)[C@@H](O)[C@H](O)[C@H]1CO` here?
**A.** Its activity change, negative = inhibition is -1.04%.

**Q.** For `Nc1ccncc1`, which activity change, negative = inhibition is on record?
**A.** The activity change, negative = inhibition was -28.2% [at 114 µM].

**Q.** With `C[n+]1ccccc1/C=N/O` as the compound, how does the Potency read?
**A.** Its Potency is “inactive”.

**Q.** Which activity change, negative = inhibition does the source give for `Cc1ccsc1C(=CCCN1CCC[C@@H](C(=O)O)C1)c1sccc1C` here?
**A.** Its activity change, negative = inhibition is -13.3%.

**Q.** With `NCCC(O)(P(=O)(O)O)P(=O)(O)O` as the compound, how does the Potency read?
**A.** Its Potency is “inactive”.

**Q.** For `C=C(c1ccc(C(=O)O)cc1)c1cc2c(cc1C)C(C)(C)CCC2(C)C`, which activity change, negative = inhibition is on record?
**A.** Its activity change, negative = inhibition is -6.82%.

**Q.** And the Potency?
**A.** Its Potency is “inactive”.

**Q.** What does the source list for `CN(CCOc1ccc(CC2SC(=O)NC2=O)cc1)c1ccccn1` (stereo not given)?
**A.** activity change, negative = inhibition: -30.2%; Potency: inactive

**Q.** For `CN(C)c1nc(N(C)C)nc(N(C)C)n1`, which Potency is on record?
**A.** Its Potency is “inactive”.

**Q.** And the activity change, negative = inhibition?
**A.** Its activity change, negative = inhibition is -16.8%.

**Q.** With `CCCN(CCC)S(=O)(=O)c1ccc(C(=O)O)cc1` as the compound, how does the activity change, negative = inhibition read?
**A.** Its activity change, negative = inhibition is -14.9%.

**Q.** With `CCCN(CCC)CCc1cccc2c1CC(=O)N2` as the compound, how does the Potency read?
**A.** The Potency was “inactive”.

**Q.** With `O=C(O)COCCN1CCN(C(c2ccccc2)c2ccc(Cl)cc2)CC1` (stereo not given) as the compound, how does the activity change, negative = inhibition read?
**A.** Its activity change, negative = inhibition is -14.4%.

**Q.** Which activity change, negative = inhibition does the source give for `OC(Cn1cncn1)(Cn1cncn1)c1ccc(F)cc1F` here?
**A.** Its activity change, negative = inhibition is -13.6% and -9.57%.

**Q.** For `Cc1cccc(C)c1NC1=NCCCS1`, which activity change, negative = inhibition is on record?
**A.** Its activity change, negative = inhibition is -11.5%.

**Q.** Which Potency does the source give for `CN1CCN(C(=O)O[C@H]2c3nccnc3C(=O)N2c2ccc(Cl)cn2)CC1` here?
**A.** The Potency was “inactive”.

**Q.** With `NC[C@H](O)c1ccc(O)c(O)c1` as the compound, how does the activity change, negative = inhibition read?
**A.** Its activity change, negative = inhibition is 4.91% and -20.6%.

**Q.** Which Potency does the source give for `Cc1ccc(NC(=O)c2ccc(CN3CCN(C)CC3)cc2)cc1Nc1nccc(-c2cccnc2)n1` here?
**A.** The Potency was 35.5 µM (active).

**Q.** With `CN1C(=O)CC(C)(c2ccccc2)C1=O` (stereo not given) as the compound, how does the activity change, negative = inhibition read?
**A.** Its activity change, negative = inhibition is -13.4%.

**Q.** Which Potency does the source give for `O=c1[nH]cc(F)c(=O)[nH]1` here?
**A.** Its Potency is 11.2 µM (active) and 14.1 µM (active).

**Q.** For `CC1(C)NC(=O)N(c2ccc([N+](=O)[O-])c(C(F)(F)F)c2)C1=O`, which activity change, negative = inhibition is on record?
**A.** The activity change, negative = inhibition was -23.9%.

**Q.** With `Nc1nc(N)c2nc(-c3ccccc3)c(N)nc2n1` as the compound, how does the Potency read?
**A.** The Potency was “inactive”.

**Q.** For `CCN(CC)C(=S)SSC(=S)N(CC)CC`, which Potency is on record?
**A.** The Potency was 891 nM (active) and 7.94 µM (active).

**Q.** Which Potency does the source give for `COC[C@@H](NC(C)=O)C(=O)NCc1ccccc1` here?
**A.** The Potency was “inactive”.

**Q.** For `CN(C)CCCN1c2ccccc2CCc2ccc(Cl)cc21`, which Potency is on record?
**A.** The Potency was 28.2 µM (active).

**Q.** Which results are given for `CCC1(c2ccccc2)C(=O)NCNC1=O`?
**A.** activity change, negative = inhibition: -9.71%; Potency: inactive

**Q.** Which Potency does the source give for `C#CCN(C)[C@H](C)Cc1ccccc1` here?
**A.** Its Potency is “inactive”.

**Q.** And the activity change, negative = inhibition?
**A.** Its activity change, negative = inhibition is -14%.

**Q.** Which Potency does the source give for `CCn1cc(C(=O)O)c(=O)c2cc(F)c(N3CCNCC3)cc21` here?
**A.** The Potency was “inactive”.

**Q.** What about the activity change, negative = inhibition of the same compound?
**A.** The activity change, negative = inhibition was -15.8%.

**Q.** With `CC(C)NCC(O)c1ccc(O)c(O)c1` (stereo not given) as the compound, how does the activity change, negative = inhibition read?
**A.** The activity change, negative = inhibition was -10.8%.

**Q.** And the Potency?
**A.** The Potency was “inactive”.

**Q.** For `Nc1cccc2c1CN(C1CCC(=O)NC1=O)C2=O` (stereo not given), which Potency is on record?
**A.** Its Potency is “inactive”.

**Q.** For `CC12CC3CC(C)(C1)CC(N)(C3)C2`, which activity change, negative = inhibition is on record?
**A.** The activity change, negative = inhibition was -26.3%.

**Q.** And the Potency?
**A.** Its Potency is “inactive”.

**Q.** Which Potency does the source give for `CCN(C)C(=O)Oc1cccc([C@H](C)N(C)C)c1` here?
**A.** The Potency was “inactive”.

same assay, conditions: SARS-CoV-2 pseudovirus cell entry assay, luminescence; at 11.3 µM (top of the series)

**Q.** With `O=C(O)c1cn(C2CC2)c2cc(N3CCNCC3)c(F)cc2c1=O` as the compound, how does the activity change, negative = inhibition read?
**A.** The activity change, negative = inhibition was -1.6%.

same assay, conditions: SARS-CoV-2 pseudovirus cell entry assay, luminescence; at 57.1 µM (top of the series)

**Q.** For `O=C(O)c1cn(C2CC2)c2cc(N3CCNCC3)c(F)cc2c1=O`, which activity change, negative = inhibition is on record?
**A.** Its activity change, negative = inhibition is 4.56%.
